In ChEMBL document CHEMBL3988442, “University of Dundee, Small-Polar-MMV Screening Library” (2021) one finds Percent Effect data, which are given here for 11 compounds.

Common to all, as to design: scale not given: direction of the effect not stated beside the values
In assay [1] the target is Protein translocase subunit SecA (Escherichia coli (strain K12)) (UniProt P10408). The assay is described as follows: Assay to Identify E. coli SecA ATPase Inhibitors. Format: functional. Particulars: 30 µM.
Chain of Protein translocase subunit SecA (Escherichia coli (strain K12)) (P10408 whole entry): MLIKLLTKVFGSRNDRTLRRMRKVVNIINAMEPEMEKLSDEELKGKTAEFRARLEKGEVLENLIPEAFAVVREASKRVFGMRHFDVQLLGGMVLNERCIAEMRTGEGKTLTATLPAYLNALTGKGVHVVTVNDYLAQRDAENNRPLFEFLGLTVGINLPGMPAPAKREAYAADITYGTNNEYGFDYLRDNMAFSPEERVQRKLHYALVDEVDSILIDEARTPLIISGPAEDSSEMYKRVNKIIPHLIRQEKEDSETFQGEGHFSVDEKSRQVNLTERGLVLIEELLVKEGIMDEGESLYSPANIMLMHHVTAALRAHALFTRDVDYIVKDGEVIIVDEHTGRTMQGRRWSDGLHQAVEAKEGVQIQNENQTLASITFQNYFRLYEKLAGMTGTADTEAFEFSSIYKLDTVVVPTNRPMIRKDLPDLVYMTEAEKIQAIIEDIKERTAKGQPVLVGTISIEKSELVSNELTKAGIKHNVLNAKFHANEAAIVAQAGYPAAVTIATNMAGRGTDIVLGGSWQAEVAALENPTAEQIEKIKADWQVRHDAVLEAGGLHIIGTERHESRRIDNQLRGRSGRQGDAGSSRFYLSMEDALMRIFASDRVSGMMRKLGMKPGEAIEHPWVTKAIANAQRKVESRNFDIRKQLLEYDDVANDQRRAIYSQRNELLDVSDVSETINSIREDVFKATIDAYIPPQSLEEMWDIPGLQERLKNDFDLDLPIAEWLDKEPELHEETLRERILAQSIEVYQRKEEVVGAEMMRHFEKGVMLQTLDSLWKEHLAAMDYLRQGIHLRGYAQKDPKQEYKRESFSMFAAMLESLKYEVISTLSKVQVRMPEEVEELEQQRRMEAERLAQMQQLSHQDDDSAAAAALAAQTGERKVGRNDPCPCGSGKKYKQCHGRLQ
The target of assay [2] is T1, Ubiquitin-activating enzyme e1, putative (Leishmania donovani (strain BPK282A1)) (UniProt E9BSI1).
T1 sequence (whole entry): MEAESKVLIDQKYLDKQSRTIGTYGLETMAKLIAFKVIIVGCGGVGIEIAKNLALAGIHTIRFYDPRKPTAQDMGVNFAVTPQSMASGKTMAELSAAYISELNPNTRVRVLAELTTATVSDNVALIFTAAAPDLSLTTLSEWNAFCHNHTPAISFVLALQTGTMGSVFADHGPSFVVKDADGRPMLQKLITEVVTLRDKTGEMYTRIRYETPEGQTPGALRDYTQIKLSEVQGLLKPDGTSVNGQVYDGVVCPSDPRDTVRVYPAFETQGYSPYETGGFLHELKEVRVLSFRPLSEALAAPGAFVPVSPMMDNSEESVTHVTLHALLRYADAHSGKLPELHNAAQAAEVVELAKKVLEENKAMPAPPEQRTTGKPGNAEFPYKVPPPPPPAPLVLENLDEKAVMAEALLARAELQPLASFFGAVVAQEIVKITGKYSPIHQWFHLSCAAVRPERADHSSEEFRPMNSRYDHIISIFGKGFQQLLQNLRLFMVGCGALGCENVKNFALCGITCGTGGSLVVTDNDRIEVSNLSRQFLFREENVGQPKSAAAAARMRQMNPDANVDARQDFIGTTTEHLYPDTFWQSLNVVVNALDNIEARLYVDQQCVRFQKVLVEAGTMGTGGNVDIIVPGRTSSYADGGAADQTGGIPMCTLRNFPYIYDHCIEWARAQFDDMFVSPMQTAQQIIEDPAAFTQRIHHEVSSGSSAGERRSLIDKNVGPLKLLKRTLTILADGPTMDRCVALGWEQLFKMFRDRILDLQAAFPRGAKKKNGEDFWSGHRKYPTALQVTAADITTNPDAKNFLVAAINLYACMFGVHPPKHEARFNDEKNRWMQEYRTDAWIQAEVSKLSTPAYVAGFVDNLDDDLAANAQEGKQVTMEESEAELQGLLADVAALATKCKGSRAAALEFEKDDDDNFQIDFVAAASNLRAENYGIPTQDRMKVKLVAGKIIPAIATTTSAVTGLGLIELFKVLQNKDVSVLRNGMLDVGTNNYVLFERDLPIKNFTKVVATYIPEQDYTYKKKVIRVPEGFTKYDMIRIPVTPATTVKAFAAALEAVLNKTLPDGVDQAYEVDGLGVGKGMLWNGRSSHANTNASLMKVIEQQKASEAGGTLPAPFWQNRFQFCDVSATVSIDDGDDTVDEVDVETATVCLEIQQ
The experiment in a line: Leishmania donovani Ubiquitin Activating Enzyme (LdE1). Format: functional. Particulars: 30 µM.

The target in assay [3] is AMP-activated protein kinase, AMPK (Homo sapiens) (UniProt P54646+O43741+P54619+Q9UGJ0+Q9Y478+Q13131+Q9UGI9). The assay is described as follows: AMP-dependent Kinase enzyme assay. An in vitro enzyme assay that detects ADP turnover that is directly proportional to AMPK activity. This uses naive AMPK that is activated during the assay with MK-8722. Format: functional. Particulars: 30 µM.

In assay [4] the target is Sialic acid-binding Ig-like lectin 9 (Homo sapiens) (UniProt Q9Y336). The experiment in a line: Hs-Siglec9 ALPHAscreen SOP 20170721. Particulars: 10 µM. (In general: In Alpha technology, singlet oxygen from a donor bead excites a nearby acceptor bead.)
Chain of Sialic acid-binding Ig-like lectin 9 (Homo sapiens) (Q9Y336 whole entry): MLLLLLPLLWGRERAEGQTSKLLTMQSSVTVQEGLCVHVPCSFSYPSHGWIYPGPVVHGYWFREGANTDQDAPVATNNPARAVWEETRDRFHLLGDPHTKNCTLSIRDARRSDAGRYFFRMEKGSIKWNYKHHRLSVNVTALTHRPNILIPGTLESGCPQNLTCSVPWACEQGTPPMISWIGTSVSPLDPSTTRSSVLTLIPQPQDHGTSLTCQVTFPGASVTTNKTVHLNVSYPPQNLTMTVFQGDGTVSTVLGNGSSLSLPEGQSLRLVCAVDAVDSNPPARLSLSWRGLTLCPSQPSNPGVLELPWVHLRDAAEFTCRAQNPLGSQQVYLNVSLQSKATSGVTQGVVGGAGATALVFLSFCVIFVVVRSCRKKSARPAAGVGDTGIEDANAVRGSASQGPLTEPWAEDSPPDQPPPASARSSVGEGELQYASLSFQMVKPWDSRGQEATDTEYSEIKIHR
For another assay, the system named is Trypanosoma cruzi. The experiment in a line: Trypanosoma cruzi phosphomannomutase and mannose-1-phosphate guanylyltransferase assay. The assay is classed as functional. Particulars: 10 µM.
The target of assay [5] is T2, Arginase-2, mitochondrial (Homo sapiens) (UniProt P78540).
T2 sequence (whole entry): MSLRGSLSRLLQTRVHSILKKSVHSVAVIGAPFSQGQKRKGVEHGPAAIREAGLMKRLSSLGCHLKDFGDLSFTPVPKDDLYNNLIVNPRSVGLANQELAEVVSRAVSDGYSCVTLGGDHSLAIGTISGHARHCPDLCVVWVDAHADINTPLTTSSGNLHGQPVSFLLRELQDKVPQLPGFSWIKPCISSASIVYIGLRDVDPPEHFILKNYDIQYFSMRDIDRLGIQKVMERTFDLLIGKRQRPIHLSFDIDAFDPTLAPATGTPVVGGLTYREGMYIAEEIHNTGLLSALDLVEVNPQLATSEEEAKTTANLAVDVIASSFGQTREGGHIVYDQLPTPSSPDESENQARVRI
The assay is described as follows: in vitro enzyme assay to detect the production of urea directly proportional to the activity of Arginase II. Also: in the data most compounds retested in dose-response had high values. The assay is classed as functional. Particulars: 33.3 µM.

The target in assay [6] is T3, Proteasome subunit beta (Trypanosoma cruzi) (UniProt O96673).
T3 sequence (whole entry): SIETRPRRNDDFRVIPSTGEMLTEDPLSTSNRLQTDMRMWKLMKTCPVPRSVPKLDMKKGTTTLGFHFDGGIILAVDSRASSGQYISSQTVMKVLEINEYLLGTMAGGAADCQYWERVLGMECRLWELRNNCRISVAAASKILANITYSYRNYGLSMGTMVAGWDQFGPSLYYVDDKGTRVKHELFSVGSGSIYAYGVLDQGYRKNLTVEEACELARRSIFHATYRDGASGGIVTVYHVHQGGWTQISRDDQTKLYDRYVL
The assay is described as follows: Trypanosoma cruzi proteasome chymotrypsin-like activity (TcProtChymo) assay. Also: in the data most compounds retested in dose-response had high values. The assay is classed as functional. Particulars: 9.37 µM.

For the next assay, the species on record is Homo sapiens. The experiment in a line: To identify inhibition of the IFN signalling (Jak-Stat) pathway via expression of an eGFP reporter gene under the control of an IFN-stimulated response element (ISRE) containing MxA promoter. The assay is classed as functional. Particulars: 30 µM. On the technique in general: Reporter assays use an easily measured gene product as a stand-in for the process of interest.

Assay [7] addresses T4, Tyrosyl-tRNA synthetase, putative (Trypanosoma cruzi (strain CL Brener)) (UniProt Q4DSP6).
T4 sequence (whole entry): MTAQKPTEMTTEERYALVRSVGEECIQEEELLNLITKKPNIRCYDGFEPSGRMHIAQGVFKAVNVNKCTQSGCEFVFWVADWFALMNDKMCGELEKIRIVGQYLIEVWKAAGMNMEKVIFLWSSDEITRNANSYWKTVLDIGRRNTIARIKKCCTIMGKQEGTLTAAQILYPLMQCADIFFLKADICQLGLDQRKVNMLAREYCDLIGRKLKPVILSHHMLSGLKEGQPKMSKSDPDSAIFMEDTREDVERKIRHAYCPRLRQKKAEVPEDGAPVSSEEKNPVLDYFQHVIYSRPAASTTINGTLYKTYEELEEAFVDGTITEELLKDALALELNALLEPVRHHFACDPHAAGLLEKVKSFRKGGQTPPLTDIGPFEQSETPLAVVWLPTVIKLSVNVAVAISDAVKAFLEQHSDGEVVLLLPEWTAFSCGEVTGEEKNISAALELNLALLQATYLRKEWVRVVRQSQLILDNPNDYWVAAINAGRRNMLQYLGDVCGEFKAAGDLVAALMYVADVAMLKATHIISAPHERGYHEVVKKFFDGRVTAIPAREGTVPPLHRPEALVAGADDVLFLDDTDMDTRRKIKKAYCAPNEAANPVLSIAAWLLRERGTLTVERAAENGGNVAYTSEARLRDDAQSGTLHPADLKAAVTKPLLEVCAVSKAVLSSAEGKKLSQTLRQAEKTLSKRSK
The assay is described as follows: Trypanosoma cruzi tyrosyl tRNA synthetase (TcYRS) _High Tyrosine SOP. Also: in the data most compounds retested in dose-response had high values. Format: functional. Particulars: 30 µM.

Assay [8] concerns the target T4, Tyrosyl-tRNA synthetase, putative (Trypanosoma cruzi (strain CL Brener)). The assay is described as follows: Trypanosoma cruzi tyrosyl tRNA synthetase (TcYRS) SOP. Format: functional. Particulars: 30 µM.
The target of assay [9] is Chromo domain-containing protein 1 (Saccharomyces cerevisiae (strain ATCC 204508 / S288c) (Baker's yeast)) (UniProt P32657). The assay is described as follows: ScCHD-1 Enzyme Inhibition Assay. Also: in the data most compounds retested in dose-response had high values. Format: functional. Particulars: 30 µM.
Chain of Chromo domain-containing protein 1 (Saccharomyces cerevisiae (strain ATCC 204508 / S288c) (Baker's yeast)) (P32657 whole entry, the tested form may be a part): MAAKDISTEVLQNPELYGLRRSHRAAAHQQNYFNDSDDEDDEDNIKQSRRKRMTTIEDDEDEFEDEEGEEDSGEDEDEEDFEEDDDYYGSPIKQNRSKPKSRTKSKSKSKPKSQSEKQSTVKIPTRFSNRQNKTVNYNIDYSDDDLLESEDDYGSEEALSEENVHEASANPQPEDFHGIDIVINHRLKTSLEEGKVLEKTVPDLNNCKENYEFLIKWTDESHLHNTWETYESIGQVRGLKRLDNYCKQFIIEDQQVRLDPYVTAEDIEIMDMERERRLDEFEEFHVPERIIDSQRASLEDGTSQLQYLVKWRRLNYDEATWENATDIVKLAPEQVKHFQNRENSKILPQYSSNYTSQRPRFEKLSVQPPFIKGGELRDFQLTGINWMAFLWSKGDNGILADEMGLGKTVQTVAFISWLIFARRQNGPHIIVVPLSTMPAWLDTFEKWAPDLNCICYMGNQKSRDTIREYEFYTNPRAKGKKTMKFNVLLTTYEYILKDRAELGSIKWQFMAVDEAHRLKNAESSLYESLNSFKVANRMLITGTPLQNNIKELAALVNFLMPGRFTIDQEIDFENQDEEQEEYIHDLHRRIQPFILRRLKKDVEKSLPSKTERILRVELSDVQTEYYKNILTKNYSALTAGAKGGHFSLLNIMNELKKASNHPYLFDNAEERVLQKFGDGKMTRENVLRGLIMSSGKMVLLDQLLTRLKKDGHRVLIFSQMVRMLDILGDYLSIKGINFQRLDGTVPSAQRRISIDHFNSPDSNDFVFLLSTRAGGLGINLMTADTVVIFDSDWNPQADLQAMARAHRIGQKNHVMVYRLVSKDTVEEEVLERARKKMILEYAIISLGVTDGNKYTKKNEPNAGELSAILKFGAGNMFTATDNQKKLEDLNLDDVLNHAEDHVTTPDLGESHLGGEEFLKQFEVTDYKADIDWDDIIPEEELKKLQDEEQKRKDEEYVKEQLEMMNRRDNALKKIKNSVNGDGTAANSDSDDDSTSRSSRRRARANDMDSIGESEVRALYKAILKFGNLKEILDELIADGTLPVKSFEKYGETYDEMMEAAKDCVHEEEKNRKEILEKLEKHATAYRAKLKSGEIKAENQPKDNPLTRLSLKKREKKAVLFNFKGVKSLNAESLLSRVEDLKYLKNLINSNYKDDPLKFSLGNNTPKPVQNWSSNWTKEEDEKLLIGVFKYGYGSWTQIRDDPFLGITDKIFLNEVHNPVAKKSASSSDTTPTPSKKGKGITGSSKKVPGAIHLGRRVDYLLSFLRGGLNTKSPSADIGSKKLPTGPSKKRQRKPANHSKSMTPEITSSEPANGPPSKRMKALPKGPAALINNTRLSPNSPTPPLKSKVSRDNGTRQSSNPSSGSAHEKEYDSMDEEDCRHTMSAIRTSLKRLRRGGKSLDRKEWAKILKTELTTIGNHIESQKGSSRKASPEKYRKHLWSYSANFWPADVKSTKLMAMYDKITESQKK

Molecules are shown by their SMILES. For some of these results: Potency and affinity values are given separately.

On to `Cc1ncsc1C(=O)NCCn1nc(C2CCNC2)c2cccnc21` (stereo unspecified), for which the Percent Effect in assay [1] was -1.57%; in assay [2] it was -2.67%; in assay [3], 5.57%; in assay [4], 1.22%; with Trypanosoma cruzi, 2.17%; in assay [5] it was 0.699%. Also, the Percent Effect in [6] is 3.26%; in the assay filed under Homo sapiens, -2.08%; in [7], 0%; in assay [8] it was 6.41%; in [9], 1.51%.
Take `COc1c(CNCc2cccc(Cn3ccnc3)c2)c(C)nn1C`: the Percent Effect in [1] was -5.63%; in assay [2], 21.6%; in [3], -15%; in assay [4], 13.9%; with Trypanosoma cruzi, 5.38%; in assay [5] it was -11.2%. Further, the Percent Effect is 10.3% in assay [6]; 37.8% in the assay filed under Homo sapiens; 4.43% in [7]; 18.5% in assay [8]; -10% in assay [9].
On to `CCc1ccc(S(=O)(=O)Nc2c(C)cccc2C(=O)O)s1`, for which the Percent Effect in assay [1] was -6.89%; in assay [2], 5.26%; in assay [3] it was -2.41%; in assay [4], 7.53%; with Trypanosoma cruzi it was 2.71%; in [5], -2.16%. The Percent Effect was 3.64% in assay [6]; -1.38% in the assay filed under Homo sapiens; 2.46% in assay [7]; 6.17% in assay [8]; 2.56% in [9].
As for `Cc1ccc(NC(=O)NCCCc2n[nH]c(N)c2C#N)cc1`, the Percent Effect was -1.33% in [1]; 15.2% in assay [2]; 3.73% in assay [3]; -1.97% in assay [4]; -3.12% in the assay with Trypanosoma cruzi; 1.9% in assay [5]. In addition, the Percent Effect was 13.5% in assay [6]; 13.3% in the assay listed under Homo sapiens; 5.42% in [7]; 11.4% in assay [8]; -3.94% in assay [9].
On to `COc1c(CNCc2ccc(N(C)C)nc2)c(C(C)C)nn1C`, for which the Percent Effect was -3.16% in [1]; 13.2% in assay [2]; -3.28% in assay [3]; 6.83% in [4]; 6.39% in the assay on Trypanosoma cruzi; 4.6% in assay [5]. Besides, the Percent Effect is 6.01% in [6]; 13.5% in the assay listed under Homo sapiens; 5.39% in assay [7]; 17.1% in assay [8]; -12.6% in assay [9].
In the case of `Cc1nnc(N2CCOC(Cn3cccn3)C2)c(C#N)c1C` (stereo unspecified), the Percent Effect in assay [1] was -1.71%; in [2], -5.26%; in assay [3], -36.6%; in [4], 1.01%; in the assay with Trypanosoma cruzi, 2.26%; in assay [5], 4.21%. Moreover, the Percent Effect in assay [6] was -0.334%; in the assay listed under Homo sapiens, -3.56%; in assay [7] it was 2.45%; in [8], 0%; in assay [9], -0.172%.
With `CCOc1ccc(N2CCCN=C2NC(=O)c2cccc(Cl)c2)cc1`, the Percent Effect in assay [1] was -0.891%; in assay [2] it was 5.2%; in assay [3], 1.42%; in assay [4] it was 2.2%; with Trypanosoma cruzi it was -4.62%; in assay [5] it was -13.8%. Besides, the Percent Effect in assay [6] was 14.6%; in the assay filed under Homo sapiens, 1.55%; in assay [7] it was 3.23%; in assay [8], 13.6%; in assay [9] it was 0.903%.
As for `Clc1snnc1CN1CCCCC1Cn1cncn1` (stereo unspecified), the Percent Effect is -0.0251% in [1]; 17.7% in [2]; -10.2% in [3]; -9.75% in [4]; -2.17% in the assay on Trypanosoma cruzi; 2.66% in assay [5]. For the same compound, the Percent Effect in [6] was 13.2%; in the assay filed under Homo sapiens it was 5.04%; in [7] it was 12.3%; in assay [8], 24.1%; in assay [9] it was -4.67%.
On to `Cc1cc(CN2CCN(C(C)c3nc(C4CC4)no3)CC2)no1` (stereo unspecified), for which the Percent Effect was 1.42% in assay [1]; 8.86% in assay [2]; -5.67% in [3]; -3.17% in [4]; -1.33% in the assay with Trypanosoma cruzi; 4.52% in [5]. Besides, the Percent Effect is 13.4% in assay [6]; 28.4% in the assay filed under Homo sapiens; -1.04% in assay [7]; 5.06% in assay [8]; -25.2% in assay [9].
On to `Cc1nc(C)n(CC2CCCN(Cc3cccc(C#N)c3)C2)n1` (stereo unspecified), for which the Percent Effect in [1] is -3.63%; in assay [2], -18.9%; in assay [3], -7.23%; in assay [4] it was 5.42%; with Trypanosoma cruzi it was -1.23%; in [5] it was -7.62%. The Percent Effect in [6] was 5.59%; in the assay filed under Homo sapiens it was 3.79%; in assay [7], 6.4%; in assay [8], 13.6%; in assay [9], -5.48%.
`CCOCCN1CCN(Cc2nnc(C3CC3)o2)CC1CC` (stereo unspecified): the Percent Effect was -2.67% in assay [1]; 11% in [2]; -18% in assay [3]; 17.7% in assay [4]; 8.03% in the assay with Trypanosoma cruzi; 18.6% in assay [5]. The Percent Effect was 1.95% in assay [6]; 2.56% in the assay filed under Homo sapiens; 2.15% in assay [7]; 7.5% in assay [8]; -5.28% in assay [9].
